High-throughput results deposited in PubChem by National Center for Advancing Translational Sciences (NCATS).
Sampled rows, rich in hits. Any-hit rate of the full collection: about 7.9%.
HCMV antiviral: blocks human cytomegalovirus replication; HFF cells, HCMV-luciferase reporter, 72 h; hits give low values; activity change, negative = inhibition, % at 57.5 µM; hit rate 4.5% among 410,000; in the data active means activity change below about -60%; inconclusive means no clear call, values can overlap the other calls; inactive means above about -39%
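After 16 h attachment at 37C, HFF cells received test compound and HCMV-luciferase (1 PFU/cell); reporter luminescence read 72 h later, data normalized against buffer-only and known inhibitor Salinomycin.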
FMDV antiviral: blocks foot and mouth disease virus; AID 1159524; hit rate 1.2% among 410,000; FMDV antiviral cell-based qHTS; Potency, µM (top dose mostly 57.9 µM), for the others: top-dose activity change, negative = inhibition, most hits filed as inhibitors; calls by dose curve; tested in HEK293T cells; further: read-out not given here; potency means the concentration at half of the fitted maximal effect; nearly all actives have a fitted effect of over 45% in size
MARV entry inh: Marburg virus entry inhibition. Marburg virus pseudotyped entry inhibition, cell reporter. Potency, µM (top dose mostly 37.8 µM), for inactives: at the highest dose activity change, negative = inhibition, usual class: inhibitors. hit rate 1.8% among 300,000. AID 540276; calls by dose curve; tested in HEK293 cells; further: potency means the concentration at half of the fitted maximal effect
LASV entry inh: inhibitors of Lassa virus binding or cell entry | Lassa virus pseudotype entry inhibition, cell reporter | Potency, µM (titrated, usually from 37.9 µM), without a hit: at the highest dose activity change, negative = inhibition, most hits filed as inhibitors | hit rate 1.2% among 300,000 | AID 540256; calls by dose curve; tested in HEK293 cells; further: potency means the concentration at half of the fitted maximal effect; nearly all actives have a fitted effect of over 50% in size
HCV inh: blocks hepatitis C virus. Huh7.5.1 HCVcc-Cre infection, luciferase reporter, 44 h. Potency, µM (doses to about 41.8 µM), for the others: at the top dose activity change, negative = inhibition, actives largely listed as inhibitors. hit rate 3.4% among 340,000. AID 651820; active means well fitted inhibition curve with a large enough effect; inconclusive means small, poorly fitted or top-dose-only effect, or another doubt; inactive means no such curve, though single readings can be large or run the other way; further: potency means the concentration at half of the fitted maximal effect
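Infectious HCVcc-Cre (~0.5 moi) was added to cells just after compound, with cells seeded 4 h earlier at 1,000 per well. Luciferase activity after 44 h culture reported infection; substrate was incubated 15 min at room temperature before reading.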
* hit, by the source's call; ? = inconclusive; · = no result shown; + = active, no number; ! = not confirmed by another sample; [ ] = dose if it differs, or a comment. On the % scale 0 is the no-effect control and ±100 the full control effect.

SMILES	HCMV antiviral	FMDV antiviral	MARV entry inh	LASV entry inh	HCV inh
CCOc1cccc(C(=O)Nc2nc(-c3ccc(S(=O)(=O)N4CCOCC4)cc3)cs2)c1	-12.7	17.8µM*	-1.1%	?	-28.1%
COc1ccc2c(c1)C(C)=CC(C)(C)N2S(=O)(=O)c1ccc(NC(C)=O)cc1	-89.7*	-27.3%	1.12µM*	?	6.3%
CN1CCN(C(=O)C23CC4CC(C2)CC(c2ccccc2)(C4)C3)CC1	19.9	-29.1%	?	?	10µM*
COc1ccccc1CN1CCC(CNS(=O)(=O)c2cc(-c3onc(C)c3C)ccc2OC)CC1	20.9	11.5%	·	-1.2%[46.1 µM]	10µM*
CCC(=O)NC(c1ccc(C)cc1)c1cc(Cl)c2cccnc2c1O (stereo not drawn)	·	-21.1%	·	·	·
COc1cc(NC(=O)Nn2cnnc2)cc(OC)c1OC	-33.0	4.6%	?	?	13.1%
CCO[C@H]1[C@H](NC(=O)c2cccnc2)c2ccccc2C12CCN(C(=O)c1cc(C)n(C)n1)CC2	·	4.4%	·	·	·
CCCCN(Cc1ccco1)C(=O)C1CCCN(c2ncnc3c2nc2n3CCCCC2)C1 (stereo not drawn)	-92.9*	-24.8%	?	?	?
O=[N+]([O-])c1cc(O)c(O)c([N+](=O)[O-])c1	-8.9	-19.5%	-8.2%	?	21.5%
Cc1ccc(NC(=O)N(Cc2c[nH]c3ccccc23)C2CCCCCC2)cc1C	-4.0	19.2%	?	2.51µM*	·
Cc1cc2c(cc1S(=O)(=O)NCc1ccccc1)OCC(=O)N2	-87.2*!	7.2%	·	7.5%[46.1 µM]	0.9%
O=C(O)CNc1nc(-c2ccccc2)nc2ccccc12	-19.1	-7.6%	-8.2%	11.1%	5.3%
COc1ccc(OCC(=O)Nc2cc(OC)cc(OC)c2)cc1	?	·	6.6%	8.2%	?
O=C(/C=C/c1ccccc1Cl)Nc1cccc(S(=O)(=O)NC2=NCCCCC2)c1	50.3	24.0%	?	6.3%	?
O=C(NC(C(=O)N/N=C/c1cccnc1)c1n[nH]c(=O)c2ccccc12)c1ccccc1 (stereo not drawn)	92.0	-7.2%	8.7%	2.0%	28.1%
CCOC(=O)c1ccc(-n2c(C)nc3c(cnn3-c3ccc(Cl)cc3)c2=O)cc1	8.8	?	2.5%[46.1 µM]	-3.3%[46.1 µM]	?
Cc1cc(NC(=O)CSc2nc(C(C)C)nc3c2c(=O)n(C)c(=O)n3C)no1	-33.7	?	·	·	4.7%
CCCOc1ccc2cc(-c3ccccn3)c(=O)oc2c1	-77.2*	10µM*	1.78µM*	2.82µM*	-22.1%
Cc1cccc(-n2ncc(C(=O)Nc3ccc4c(c3)OCO4)c2C2CCN(C(=O)OC(C)(C)C)CC2)c1	?	19.6%	·	1.2%[46.1 µM]	·
CCCCN(C)CCCNC(=O)Cn1ncc2c3ccccc3n(Cc3ccccc3)c2c1=O	-2.6	-12.4%	?	?	·
CC1CCC(NC(=O)c2cc(Cl)nc3ccccc23)CC1 (stereo not drawn)	23.6	38.1%	·	·	15.3%
c1ccc2c(c1)Sc1ccccc1N2CC1CN2CCC1CC2 (stereo not drawn)	-60.4*	-17.2%	·	·	16.2%
Cc1ccccc1-c1cc(Nc2ccc(F)cc2)ncn1	·	18.9%	·	·	·
COC(=O)c1ccc(Cn2cnc3c(sc4nc(N5CCOCC5)c5c(c43)CCCC5)c2=O)o1	0.2	-1.0%	?	?	11.2µM*!
CSc1cccc(NC(C)C(=O)NCc2ccccc2)c1 (stereo not drawn)	-64.6*	-3.3%	-26.3%[46.1 µM]	-4.7%	-2.8%
SMILES	HCMV antiviral	FMDV antiviral	MARV entry inh	LASV entry inh	HCV inh
O=C(C1CCC1)N1CCc2cc(S(=O)(=O)NCCN3CCN(c4ccccc4F)CC3)ccc21	-27.0	-21.8%	12.6µM*	15.8µM*	?
Fc1cccc(Cc2c(-c3cccc(Cl)c3)nc3ccc(Cl)cn23)c1	11.1	30.0%	·	·	·
O=C1c2c(O)cc(O)cc2O[C@H](c2ccc(O)c(O)c2)[C@H]1O	-9.7	-12.0%	·	·	0.562µM*
Cc1cc(O)c2c(c1)CC1C3CCC4CC(=O)CCC4(C)C3CC(=O)C21C (stereo not drawn)	-38.8	-15.9%	?	13.2%[46.1 µM]	?
CC(=O)OCCCNc1cc(SCc2ccco2)c2nonc2c1[N+](=O)[O-]	10.3	35.5µM*	12.6µM*	?	0.4%
CCCNC(=O)CCc1c(C)nc2nc(CNC(=O)c3ccccc3)nn2c1C	1.9	13.5%	-21.7%[46.1 µM]	2.8%[46.1 µM]	·
Cc1cc(C)cc(NC(=O)CCCn2c(=O)c3cccn3c3ccccc32)c1	-18.3	-14.2%	·	?	·
CCN1CC=C(c2c[nH]c3ccccc23)CC1	-7.2	-4.2%	?	5.7%	10µM*
COc1ccc(CNC(=O)C2CCCN(Cc3nc(-c4cccc(C)c4)oc3C)C2)cc1 (stereo not drawn)	0.4	25.1µM*	?	?	?
O=C(CN1c2ccccc2Sc2ccccc21)N/N=C/c1ccc([N+](=O)[O-])cc1	47.5	-18.8%	8.91µM*	?	?
COC(=O)Nc1nc2ccccc2[nH]1	63.7	19.7%	20.3%	-3.3%	15.7%
COc1cccc(NC(=O)c2ccc3c(c2)OCO3)c1	65.4	18.8%	·	·	0.5%
COc1ccc(C2=NO[C@@H]3C(=O)N(c4ccc(C)cc4C)C(=O)[C@H]23)cc1OC	-28.1	-4.1%	2.8%	6.3%	0.0%
COc1cccc([C@H]2Oc3ccc(OC)cc3C(=NOCC[C@@H]3C=C[C@H](OC(C)=O)[C@@H](COC(C)=O)O3)[C@H]2O)c1	·	·	-24.0%[14.2 µM]	?	·
CCN1CCN(C(=S)c2ccc([N+](=O)[O-])cc2)CC1	59.3	-21.1%	?	18.5%	14.9%
Oc1ccc(N=Nc2ccccc2C(F)(F)F)c2cccnc12	-97.4*	-6.8%	·	·	3.16µM*
c1ccc(-c2ccc(N3CCCC4(CCNCC4)C3)cc2)cc1	·	-20.7%	·	·	·
Cc1ccc([N+](=O)[O-])cc1NC(=O)C[n+]1ccccc1	-28.7	-13.4%	·	·	1.8%
COc1cc(SC)ccc1C(=O)Nc1ccccn1	44.9	-55.6%	?	?	?
COc1ccc(-n2nc(C(=O)Nc3ccccn3)c3c4ccccc4n(C)c3c2=O)cc1	-20.3	-6.1%	?	10.2%[46.1 µM]	·
C=C1[C@H]2O[C@H]2[C@@H](OC(C)=O)[C@@]2(C)[C@@H](OC(C)=O)C[C@@H](OC(C)=O)[C@@](C)(O)[C@@H]2[C@@H](OC(C)=O)[C@@]2(O)[C@@H](C)C(=O)O[C@H]2[C@H]1Cl	16.8	-16.3%	·	·	-12.6%[8.37 µM]
C=CCn1c(C)cc(-c2csc(NCC)n2)c1C	-63.1*	8.2%	?	-28.9%	10µM*
Cc1cccc(NC(=S)N=Nc2c(O)[nH]c3ccccc23)c1	-25.4	-27.6%	?	?	?
CCOc1ccc2nc(NC(=O)c3ccc(OC)c(S(=O)(=O)N4CCOCC4)c3)sc2c1	16.8	?	?	?	-27.9%
C/C(=N\Nc1nc(C)c(C)s1)c1ccc([N+](=O)[O-])cc1	53.6	28.2µM*	?	·	?
SMILES	HCMV antiviral	FMDV antiviral	MARV entry inh	LASV entry inh	HCV inh
O=C(NCCN1CCN(Cc2ccc([N+](=O)[O-])cc2)CC1)C(=O)Nc1ccccc1	38.2	·	-6.4%	22.2%	19.0%
NC(CO)c1csc(Nc2ccc(C(F)(F)F)cn2)n1 (stereo not drawn)	1.3	-3.0%	·	·	·
CC(=O)NC(C)(c1ccccc1)c1nc(-c2csc3ccccc23)cs1 (stereo not drawn)	-13.2	-16.2%	·	·	·
O=C(CSc1nnc(-c2ccc(F)cc2)o1)c1ccc2c(c1)OCCO2	16.0	-11.3%	-3.0%	-1.7%	-3.6%
COc1ccc(C(=O)N2CCc3[nH]nc(-c4ccccc4)c3C2)cc1	-10.5	2.1%	8.9%[46.1 µM]	-25.6%[46.1 µM]	11.2µM*
CCN(CC)S(=O)(=O)c1cccc(C(=O)N/N=C/c2cccc(O)c2O)c1	-23.9	-5.0%	?	13µM*	?
Cc1nn(-c2ccccc2)c(C)c1NC(=O)COc1cc(F)ccc1[N+](=O)[O-]	?	25.1µM*	·	·	?
